# Source: paper PMC7862700, “An all-to-all approach to the identification of sequence-specific readers for epigenetic DNA modifications on cytosine”
# Assays:
# Assay in all cases: DAPPL (digital affinity profiling via proximity ligation, sequencing); 10 mM Tris-HCl pH 7.5, 50 mM NaCl, 1 mM DTT, 4% glycerol, room temperature, 30 min; GST-TFs on glutathione beads, 16-mer random dsDNA library, 0.1% formaldehyde crosslink after washing; high values mean tight binding
# [1] = target: T1, FLI1 (Homo sapiens, UniProt Q01543 1-452); settings: protein: recombinant; tags: N-terminal GST; dsDNA, one strand shown
# T1 sequence: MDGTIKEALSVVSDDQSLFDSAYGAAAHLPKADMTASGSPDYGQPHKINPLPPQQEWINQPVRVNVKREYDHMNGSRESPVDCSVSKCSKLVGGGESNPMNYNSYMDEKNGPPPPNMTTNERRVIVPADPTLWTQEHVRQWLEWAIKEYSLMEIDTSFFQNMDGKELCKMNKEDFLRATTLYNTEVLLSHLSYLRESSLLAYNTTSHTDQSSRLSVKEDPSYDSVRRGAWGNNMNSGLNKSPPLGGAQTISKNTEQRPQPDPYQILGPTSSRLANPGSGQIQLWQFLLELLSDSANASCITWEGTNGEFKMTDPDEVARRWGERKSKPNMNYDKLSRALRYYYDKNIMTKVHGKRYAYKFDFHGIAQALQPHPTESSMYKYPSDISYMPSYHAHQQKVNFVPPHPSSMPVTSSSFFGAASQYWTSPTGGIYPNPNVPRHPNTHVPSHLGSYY
# Procedure, shortened: (§1)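 After expression in yeast as GST fusions, human transcription factors were bound to glutathione beads, DNA-barcoded and mixed with a tag-only sample. The pools were incubated with 200 nmole of a 16-mer random double-stranded DNA library in Tris/NaCl/DTT/glycerol buffer (30 min, room temperature), washed and crosslinked with 0.1% formaldehyde. Proximity ligation with BsaI/T4 ligase ran for 1 h at 37 °C, before PCR amplification and sequencing on an Illumina NextSeq500. Binding signal is a hexamer's read frequency for a factor divided by its frequency for the tag-only sample.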
# [2] = target: T2, ELK1 (Homo sapiens, UniProt P19419 1-428); settings: protein: recombinant; tags: N-terminal GST; dsDNA, one strand shown
# T2 sequence: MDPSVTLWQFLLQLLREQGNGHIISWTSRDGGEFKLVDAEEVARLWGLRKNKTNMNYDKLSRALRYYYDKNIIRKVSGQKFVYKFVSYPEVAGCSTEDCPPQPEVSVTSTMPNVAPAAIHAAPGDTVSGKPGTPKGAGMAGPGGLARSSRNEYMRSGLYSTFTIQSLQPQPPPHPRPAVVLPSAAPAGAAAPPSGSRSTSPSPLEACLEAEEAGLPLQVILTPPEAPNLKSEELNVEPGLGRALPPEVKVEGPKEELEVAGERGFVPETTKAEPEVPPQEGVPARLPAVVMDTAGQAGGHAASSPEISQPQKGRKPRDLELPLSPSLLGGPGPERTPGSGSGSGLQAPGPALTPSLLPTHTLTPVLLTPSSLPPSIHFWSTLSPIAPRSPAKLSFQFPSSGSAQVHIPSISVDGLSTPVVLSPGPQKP
# Procedure, shortened: as §1
# [3] = target: T3, GABPA (Homo sapiens, UniProt Q06546 1-454); settings: protein: recombinant; tags: N-terminal GST; dsDNA, one strand shown
# T3 sequence: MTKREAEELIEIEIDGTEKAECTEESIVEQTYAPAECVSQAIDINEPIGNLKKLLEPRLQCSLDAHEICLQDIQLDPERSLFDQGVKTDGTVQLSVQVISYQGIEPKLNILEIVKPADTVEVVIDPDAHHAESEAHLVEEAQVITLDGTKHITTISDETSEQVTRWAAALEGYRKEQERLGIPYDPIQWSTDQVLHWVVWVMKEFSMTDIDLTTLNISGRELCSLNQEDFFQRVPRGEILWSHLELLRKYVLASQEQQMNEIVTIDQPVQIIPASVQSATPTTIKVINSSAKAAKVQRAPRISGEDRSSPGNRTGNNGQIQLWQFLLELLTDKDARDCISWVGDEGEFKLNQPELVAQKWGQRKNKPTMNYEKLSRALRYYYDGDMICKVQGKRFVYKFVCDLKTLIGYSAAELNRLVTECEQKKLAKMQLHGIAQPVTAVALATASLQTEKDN
# Procedure, shortened: as §1
# [4] = target: T4, ERG (Homo sapiens, UniProt P11308 1-479); settings: protein: recombinant; tags: N-terminal GST; dsDNA, one strand shown
# T4 sequence: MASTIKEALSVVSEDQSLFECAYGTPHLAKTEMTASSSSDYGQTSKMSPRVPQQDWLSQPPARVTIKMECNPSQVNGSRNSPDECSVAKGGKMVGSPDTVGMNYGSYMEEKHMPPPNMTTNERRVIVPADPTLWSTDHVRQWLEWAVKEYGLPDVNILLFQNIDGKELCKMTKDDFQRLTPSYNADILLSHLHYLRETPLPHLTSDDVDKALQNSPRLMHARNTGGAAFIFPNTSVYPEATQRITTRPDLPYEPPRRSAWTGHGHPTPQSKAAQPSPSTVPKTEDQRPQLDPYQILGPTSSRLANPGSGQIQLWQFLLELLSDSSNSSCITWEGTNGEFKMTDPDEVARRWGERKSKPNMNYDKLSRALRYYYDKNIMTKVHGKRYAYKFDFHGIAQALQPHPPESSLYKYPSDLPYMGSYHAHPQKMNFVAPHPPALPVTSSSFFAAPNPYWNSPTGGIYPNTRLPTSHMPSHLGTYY
# Procedure, shortened: as §1
# [5] = target: ELF1 (Homo sapiens, UniProt P32519 1-619); settings: protein: recombinant; tags: N-terminal GST; dsDNA, one strand shown
# Procedure, shortened: as §1
# [6] = target: T5, EHF (Homo sapiens, UniProt Q9NZC4 1-300); settings: protein: recombinant; tags: N-terminal GST; dsDNA, one strand shown
# T5 sequence: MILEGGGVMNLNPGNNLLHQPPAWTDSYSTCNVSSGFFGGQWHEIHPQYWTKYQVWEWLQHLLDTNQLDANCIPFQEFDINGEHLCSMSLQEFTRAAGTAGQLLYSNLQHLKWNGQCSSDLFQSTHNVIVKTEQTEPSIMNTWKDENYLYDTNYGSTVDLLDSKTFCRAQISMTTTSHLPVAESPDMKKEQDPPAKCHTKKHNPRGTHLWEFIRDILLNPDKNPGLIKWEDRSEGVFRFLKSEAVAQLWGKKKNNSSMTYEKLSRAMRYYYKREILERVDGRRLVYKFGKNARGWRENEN
# Procedure, shortened: as §1
# [7] = target: SPI1 (Homo sapiens, UniProt P17947 1-270); settings: protein: recombinant; tags: N-terminal GST; dsDNA, one strand shown
# Procedure, shortened: as §1
# [8] = target: SPIB (Homo sapiens, UniProt Q01892 1-262); settings: protein: recombinant; tags: N-terminal GST; dsDNA, one strand shown
# Procedure, shortened: as §1
# [9] = target: T6, ELK3 (Homo sapiens, UniProt P41970 1-407); settings: protein: recombinant; tags: N-terminal GST; dsDNA, one strand shown
# T6 sequence: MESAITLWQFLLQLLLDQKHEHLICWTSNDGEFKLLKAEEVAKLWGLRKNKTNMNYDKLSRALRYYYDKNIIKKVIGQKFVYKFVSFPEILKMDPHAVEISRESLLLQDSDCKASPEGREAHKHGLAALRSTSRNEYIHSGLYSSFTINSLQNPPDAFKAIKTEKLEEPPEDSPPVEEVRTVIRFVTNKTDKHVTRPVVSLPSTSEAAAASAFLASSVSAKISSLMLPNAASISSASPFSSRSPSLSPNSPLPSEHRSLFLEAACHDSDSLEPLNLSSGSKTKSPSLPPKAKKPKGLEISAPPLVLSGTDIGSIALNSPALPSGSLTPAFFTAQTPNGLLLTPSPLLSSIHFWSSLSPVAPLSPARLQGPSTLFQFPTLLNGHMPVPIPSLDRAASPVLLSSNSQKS
# Procedure, shortened: as §1
# [10] = target: T7, FEV (Homo sapiens, UniProt Q99581 1-238); settings: protein: recombinant; tags: N-terminal GST; dsDNA, one strand shown
# T7 sequence: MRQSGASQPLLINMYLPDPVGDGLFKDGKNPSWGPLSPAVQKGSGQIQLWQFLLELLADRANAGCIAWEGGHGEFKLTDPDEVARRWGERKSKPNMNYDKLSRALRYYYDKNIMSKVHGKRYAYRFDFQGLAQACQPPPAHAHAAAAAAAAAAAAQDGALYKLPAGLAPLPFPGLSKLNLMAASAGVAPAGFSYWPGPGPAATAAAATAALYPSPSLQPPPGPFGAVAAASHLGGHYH
# Procedure, shortened: as §1
# [11] = target: ETV5 (Homo sapiens, UniProt P41161 1-510); settings: protein: recombinant; tags: N-terminal GST; dsDNA, one strand shown
# Procedure, shortened: as §1
# [12] = target: HSF1 (Homo sapiens, UniProt Q00613 1-529); settings: protein: recombinant; tags: N-terminal GST; chain copies: 3; dsDNA, one strand shown
# Procedure, shortened: as §1
# [13] = target: T8, SPIC (Homo sapiens, UniProt Q8N5J4 1-248); settings: protein: recombinant; tags: N-terminal GST; dsDNA, one strand shown
# T8 sequence: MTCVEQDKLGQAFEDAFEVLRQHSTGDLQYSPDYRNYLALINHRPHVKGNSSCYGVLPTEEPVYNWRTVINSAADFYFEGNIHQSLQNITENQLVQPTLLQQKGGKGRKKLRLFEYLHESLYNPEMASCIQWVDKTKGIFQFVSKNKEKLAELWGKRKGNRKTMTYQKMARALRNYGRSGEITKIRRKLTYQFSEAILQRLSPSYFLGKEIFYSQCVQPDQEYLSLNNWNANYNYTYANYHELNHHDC
# Procedure, shortened: as §1
# [14] = target: ELF4 (Homo sapiens, UniProt Q99607 1-663); settings: protein: recombinant; tags: N-terminal GST; dsDNA, one strand shown
# Procedure, shortened: as §1
# [15] = target: T9, ELK4 (Homo sapiens, UniProt P28324-2 1-405); settings: protein: recombinant; tags: N-terminal GST; dsDNA, one strand shown
# T9 sequence: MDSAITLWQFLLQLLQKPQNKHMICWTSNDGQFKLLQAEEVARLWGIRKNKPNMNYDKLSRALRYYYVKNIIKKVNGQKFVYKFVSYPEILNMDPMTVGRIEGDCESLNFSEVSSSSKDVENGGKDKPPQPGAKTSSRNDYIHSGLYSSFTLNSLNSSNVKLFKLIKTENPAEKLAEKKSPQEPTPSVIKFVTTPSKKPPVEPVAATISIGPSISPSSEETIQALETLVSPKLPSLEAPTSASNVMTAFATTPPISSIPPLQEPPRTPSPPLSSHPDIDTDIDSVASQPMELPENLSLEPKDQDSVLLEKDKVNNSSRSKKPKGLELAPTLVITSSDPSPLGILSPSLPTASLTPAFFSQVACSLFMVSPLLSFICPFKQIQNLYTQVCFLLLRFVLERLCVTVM
# Procedure, shortened: as §1
# [16] = target: T10, ETV2 (Homo sapiens, UniProt O00321 1-342); settings: protein: recombinant; tags: N-terminal GST; dsDNA, one strand shown
# T10 sequence: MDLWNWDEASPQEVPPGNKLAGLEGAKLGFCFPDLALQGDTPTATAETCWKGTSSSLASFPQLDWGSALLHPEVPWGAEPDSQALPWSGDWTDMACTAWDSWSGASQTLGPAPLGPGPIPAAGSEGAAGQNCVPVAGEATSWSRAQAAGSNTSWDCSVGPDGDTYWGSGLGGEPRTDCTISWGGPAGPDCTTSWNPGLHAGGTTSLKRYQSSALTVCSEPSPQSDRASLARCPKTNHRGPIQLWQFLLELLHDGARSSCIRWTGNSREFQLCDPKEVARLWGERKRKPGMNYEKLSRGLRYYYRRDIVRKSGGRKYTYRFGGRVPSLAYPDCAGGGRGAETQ
# Procedure, shortened: as §1
# [17] = target: T11, ELF3 (Homo sapiens, UniProt P78545 1-371); settings: protein: recombinant; tags: N-terminal GST; dsDNA, one strand shown
# T11 sequence: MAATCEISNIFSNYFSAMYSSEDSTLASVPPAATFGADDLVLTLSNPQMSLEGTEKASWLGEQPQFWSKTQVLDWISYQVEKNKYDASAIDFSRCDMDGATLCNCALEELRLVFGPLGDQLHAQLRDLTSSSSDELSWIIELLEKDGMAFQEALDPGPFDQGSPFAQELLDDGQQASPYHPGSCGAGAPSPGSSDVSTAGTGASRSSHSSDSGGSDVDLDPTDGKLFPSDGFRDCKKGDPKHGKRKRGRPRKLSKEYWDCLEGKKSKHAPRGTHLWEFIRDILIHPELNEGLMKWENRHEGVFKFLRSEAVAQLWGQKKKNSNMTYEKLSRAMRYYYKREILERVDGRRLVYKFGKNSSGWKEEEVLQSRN
# Procedure, shortened: as §1
# [18] = target: CRX (Homo sapiens, UniProt O43186 1-299); settings: protein: recombinant; tags: N-terminal GST; dsDNA, one strand shown
# Procedure, shortened: as §1
# [19] = target: ETV1 (Homo sapiens, UniProt P50549 1-477); settings: protein: recombinant; tags: N-terminal GST; dsDNA, one strand shown
# Procedure, shortened: as §1
# Sequence of ETV5 (P41161 whole entry): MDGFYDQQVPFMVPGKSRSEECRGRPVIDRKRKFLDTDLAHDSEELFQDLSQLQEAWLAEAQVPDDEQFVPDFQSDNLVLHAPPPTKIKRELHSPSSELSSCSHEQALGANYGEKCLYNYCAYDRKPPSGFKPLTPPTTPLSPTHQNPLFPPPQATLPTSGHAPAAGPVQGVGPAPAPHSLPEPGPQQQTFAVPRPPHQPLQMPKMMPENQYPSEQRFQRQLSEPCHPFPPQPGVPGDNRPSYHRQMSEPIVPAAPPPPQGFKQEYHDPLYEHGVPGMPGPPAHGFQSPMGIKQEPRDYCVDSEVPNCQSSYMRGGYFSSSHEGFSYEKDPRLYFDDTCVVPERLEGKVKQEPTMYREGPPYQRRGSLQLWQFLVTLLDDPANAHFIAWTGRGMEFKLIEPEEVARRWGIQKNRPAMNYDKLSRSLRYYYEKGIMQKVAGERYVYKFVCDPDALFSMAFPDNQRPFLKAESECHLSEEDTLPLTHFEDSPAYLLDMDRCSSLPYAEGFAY
# Sequence of ELF1 (P32519 whole entry): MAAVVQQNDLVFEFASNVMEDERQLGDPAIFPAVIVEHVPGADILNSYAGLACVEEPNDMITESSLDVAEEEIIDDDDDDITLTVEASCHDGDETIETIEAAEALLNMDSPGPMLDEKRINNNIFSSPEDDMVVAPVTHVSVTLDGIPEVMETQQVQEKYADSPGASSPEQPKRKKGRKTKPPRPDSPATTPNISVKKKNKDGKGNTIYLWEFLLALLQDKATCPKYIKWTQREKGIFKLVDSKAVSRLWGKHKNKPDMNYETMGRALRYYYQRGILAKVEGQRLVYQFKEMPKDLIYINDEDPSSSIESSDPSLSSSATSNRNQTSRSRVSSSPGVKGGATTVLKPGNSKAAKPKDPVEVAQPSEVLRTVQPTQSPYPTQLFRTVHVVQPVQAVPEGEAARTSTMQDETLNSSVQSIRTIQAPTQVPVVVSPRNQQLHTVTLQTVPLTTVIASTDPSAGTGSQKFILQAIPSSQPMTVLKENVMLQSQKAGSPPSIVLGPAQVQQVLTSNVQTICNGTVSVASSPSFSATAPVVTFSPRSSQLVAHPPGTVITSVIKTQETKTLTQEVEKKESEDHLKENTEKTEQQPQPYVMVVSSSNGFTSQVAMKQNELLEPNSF
# Sequence of HSF1 (Q00613 whole entry): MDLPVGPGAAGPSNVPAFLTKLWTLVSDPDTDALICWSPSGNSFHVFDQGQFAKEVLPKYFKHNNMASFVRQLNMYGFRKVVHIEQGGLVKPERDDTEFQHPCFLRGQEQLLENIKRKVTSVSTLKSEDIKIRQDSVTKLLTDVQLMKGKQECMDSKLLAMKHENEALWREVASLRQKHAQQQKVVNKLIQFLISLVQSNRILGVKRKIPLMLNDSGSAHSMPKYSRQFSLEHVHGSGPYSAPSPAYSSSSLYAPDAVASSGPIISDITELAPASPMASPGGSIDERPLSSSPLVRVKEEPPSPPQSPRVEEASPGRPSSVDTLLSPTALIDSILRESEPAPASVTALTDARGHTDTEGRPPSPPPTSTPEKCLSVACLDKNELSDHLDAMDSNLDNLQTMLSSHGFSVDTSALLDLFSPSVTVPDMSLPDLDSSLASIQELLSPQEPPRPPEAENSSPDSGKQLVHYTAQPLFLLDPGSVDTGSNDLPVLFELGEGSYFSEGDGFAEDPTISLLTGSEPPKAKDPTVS
# Sequence of ELF4 (Q99607 whole entry): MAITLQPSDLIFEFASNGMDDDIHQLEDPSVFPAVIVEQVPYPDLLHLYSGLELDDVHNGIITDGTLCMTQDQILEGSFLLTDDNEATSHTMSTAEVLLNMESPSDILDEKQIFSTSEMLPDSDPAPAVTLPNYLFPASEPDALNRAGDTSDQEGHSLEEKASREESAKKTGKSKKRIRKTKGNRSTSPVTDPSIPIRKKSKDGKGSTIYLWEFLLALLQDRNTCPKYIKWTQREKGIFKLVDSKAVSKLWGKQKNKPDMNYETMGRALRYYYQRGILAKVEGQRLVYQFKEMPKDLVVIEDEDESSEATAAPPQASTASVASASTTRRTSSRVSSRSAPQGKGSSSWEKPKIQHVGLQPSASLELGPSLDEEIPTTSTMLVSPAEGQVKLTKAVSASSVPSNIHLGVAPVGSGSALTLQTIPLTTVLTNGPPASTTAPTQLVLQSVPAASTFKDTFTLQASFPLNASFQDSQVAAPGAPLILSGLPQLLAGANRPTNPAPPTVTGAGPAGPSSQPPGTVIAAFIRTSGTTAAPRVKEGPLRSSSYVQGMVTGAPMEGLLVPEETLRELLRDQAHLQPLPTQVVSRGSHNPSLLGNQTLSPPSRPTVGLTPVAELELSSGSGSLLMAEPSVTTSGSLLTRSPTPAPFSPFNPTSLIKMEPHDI
# Sequence of CRX (O43186 whole entry): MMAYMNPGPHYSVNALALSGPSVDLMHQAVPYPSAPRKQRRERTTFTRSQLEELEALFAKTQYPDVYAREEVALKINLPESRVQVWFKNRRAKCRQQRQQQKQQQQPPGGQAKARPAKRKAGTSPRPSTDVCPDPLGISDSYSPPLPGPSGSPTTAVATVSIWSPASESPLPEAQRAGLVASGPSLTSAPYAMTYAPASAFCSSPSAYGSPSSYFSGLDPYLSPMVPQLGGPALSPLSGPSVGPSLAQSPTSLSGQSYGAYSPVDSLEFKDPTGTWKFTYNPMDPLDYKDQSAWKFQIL
# Sequence of ETV1 (P50549 whole entry): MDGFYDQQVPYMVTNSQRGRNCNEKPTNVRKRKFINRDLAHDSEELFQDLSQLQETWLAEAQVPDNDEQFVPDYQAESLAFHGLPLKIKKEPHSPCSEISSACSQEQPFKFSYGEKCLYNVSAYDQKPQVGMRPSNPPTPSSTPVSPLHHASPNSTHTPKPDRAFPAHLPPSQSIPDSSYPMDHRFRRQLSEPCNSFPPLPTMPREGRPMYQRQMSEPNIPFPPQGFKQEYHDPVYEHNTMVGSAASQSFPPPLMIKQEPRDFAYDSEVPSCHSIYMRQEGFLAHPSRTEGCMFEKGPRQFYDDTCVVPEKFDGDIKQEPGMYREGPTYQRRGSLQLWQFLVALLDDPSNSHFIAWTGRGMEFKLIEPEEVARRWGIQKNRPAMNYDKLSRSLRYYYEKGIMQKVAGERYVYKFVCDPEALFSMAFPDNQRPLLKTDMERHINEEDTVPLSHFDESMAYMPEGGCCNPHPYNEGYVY
# Sequence of SPIB (Q01892 whole entry): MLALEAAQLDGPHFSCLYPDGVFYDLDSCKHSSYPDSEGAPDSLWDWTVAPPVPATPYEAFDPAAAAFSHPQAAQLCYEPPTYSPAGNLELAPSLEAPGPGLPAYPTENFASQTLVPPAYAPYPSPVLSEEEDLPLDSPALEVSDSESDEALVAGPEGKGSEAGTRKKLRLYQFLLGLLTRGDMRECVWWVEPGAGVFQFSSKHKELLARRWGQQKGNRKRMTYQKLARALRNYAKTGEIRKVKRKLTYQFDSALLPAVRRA
sequence,measurement,setting,value
CTAGCA,binding signal,[1],"1.28 fold enrichment (6-mer frequency, TF over GST control)"
same,binding signal,[2],"1.26 fold enrichment (6-mer frequency, TF over GST control)"
same,binding signal,[3],"1.2 fold enrichment (6-mer frequency, TF over GST control)"
same,binding signal,[4],"1.18 fold enrichment (6-mer frequency, TF over GST control)"
same,binding signal,[5],"1.26 fold enrichment (6-mer frequency, TF over GST control)"
same,binding signal,[6],"1.23 fold enrichment (6-mer frequency, TF over GST control)"
same,binding signal,[7],"1.14 fold enrichment (6-mer frequency, TF over GST control)"
same,binding signal,[8],"1.24 fold enrichment (6-mer frequency, TF over GST control)"
same,binding signal,[9],"1.33 fold enrichment (6-mer frequency, TF over GST control)"
same,binding signal,[10],"1.27 fold enrichment (6-mer frequency, TF over GST control)"
same,binding signal,[11],"1.25 fold enrichment (6-mer frequency, TF over GST control)"
same,binding signal,[12],"2.11 fold enrichment (6-mer frequency, TF over GST control)"
same,binding signal,[13],"1.11 fold enrichment (6-mer frequency, TF over GST control)"
same,binding signal,[14],"1.3 fold enrichment (6-mer frequency, TF over GST control)"
same,binding signal,[15],"1.25 fold enrichment (6-mer frequency, TF over GST control)"
same,binding signal,[16],"1.35 fold enrichment (6-mer frequency, TF over GST control)"
same,binding signal,[17],"1.21 fold enrichment (6-mer frequency, TF over GST control)"
same,binding signal,[18],"1.34 fold enrichment (6-mer frequency, TF over GST control)"
same,binding signal,[19],"1.24 fold enrichment (6-mer frequency, TF over GST control)"
